This passage reports composite z-score, z-score and outcome results from PubChem BioAssay.

Structures are written as SMILES. For part of these data: Results with a measured potency or affinity are listed apart. Calls of active or inactive are those of the source. Unless noted, the rule behind the calls is not given here.

For experiment [1], the system named is XIP peptide (Xip251-270) binding. Nature of the experiment: XIP fragment 251-270 binding compounds – biochemical, small-molecule microarray, fluorescence 635/667 nm, 0.1 µg/mL protein, primary screen (AID 1182). The settings on record: fluorescent protein binding, 635 nm, higher = more signal, called active from +8 up or from −8 down.
A further experiment has as its system XIP peptide (Xip251-270). As to the kind of experiment: compounds binding XIP fragment 251-270 – biochemical, small-molecule microarray, fluorescence 635/667 nm, 0.5 µg/mL protein, primary screen (AID 1183). The following applies: fluorescence 635 nm, higher = more signal.
A short description of experiment [2]: blood-stage malaria parasite viability loss – strain 3D7, DAPI fluorescence, 100 nL, primary screen (AID 1184).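 Note: parasites grown inside human red blood cells in medium with human serum.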 The following applies: P. falciparum 3D7 growth, 3 d, higher = more signal.
Experiment [3] deals with Homeobox protein Hox-A13 (Mus musculus) (UniProt Q62424). Nature of the experiment: disruptors of Hoxa13 oligonucleotide interaction – biochemical, fluorescence polarization, labeled oligonucleotide, primary screen (AID 1185). The following applies: Hoxa13:DNA binding, 15 min, higher = more signal, called active from +8 up or from −8 down. Background: Polarisation of emitted light reports the rotation of a fluorescent probe.

The nature of experiment [4]: blockers of DNA damage checkpoint Chk1 activation – imaging, HeLa, hydroxyurea, phospho-Chk1 antibody, percent positive cells, primary screen (AID 1186). The following applies: hydroxyurea-induced phospho-Chk1 immunofluorescence imaging, higher = more signal.
A short description of experiment [5]: blockers of DNA damage checkpoint Chk1 activation – imaging, HeLa, hydroxyurea, phospho-Chk1 nuclear intensity, primary screen (AID 1187). The following applies: hydroxyurea-induced phospho-Chk1 immunofluorescence imaging, higher = more signal.
A short description of experiment [6]: C. neoformans lysis by adenylate kinase leakage – AK release luminescence, cherry-picks, dose response (AID 687000;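 active = fitted dose curve reaches 40% lysis signal rise at or below the highest valid concentration tested for that sample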;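 note: luminescent detection of adenylate kinase leaking from lysed yeast; 0% = median neutral control signal and 100% = double that signal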). The settings on record: 4 h, 100% = twice the neutral-control signal; series mostly up to 15 µM.
Experiment [7] is described as follows: viability loss in HepG2 hepatoma cells – cell-based, cherry-picks, set 2, cytotoxicity control, dose response (AID 687002;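 active = a dose-response fit showing signal loss, with half-maximal concentration no higher than twice the top tested dose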). The settings on record: ATP luminescence (CellTiter-Glo), 48 h; series mostly up to 26 µM. (In general: Cellular ATP, detected with luciferase, serves as a proxy for viable cell number.)
A short description of experiment [8]: viability loss in HeLa cells – cell-based, ATP luminescence, cherry-pick samples, cytotoxicity control, dose response (AID 687004;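 active = a fitted half-maximal concentration no higher than twice the top valid tested dose, with signal falling as cells die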;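 note: 0% = neutral control median and -100% = staurosporine 10 µM control median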). The following applies: ATP luminescence (CellTiter-Glo), 48 h; series mostly up to 26 µM.

Chain of Homeobox protein Hox-A13 (Mus musculus) (Q62424 whole entry, looked up): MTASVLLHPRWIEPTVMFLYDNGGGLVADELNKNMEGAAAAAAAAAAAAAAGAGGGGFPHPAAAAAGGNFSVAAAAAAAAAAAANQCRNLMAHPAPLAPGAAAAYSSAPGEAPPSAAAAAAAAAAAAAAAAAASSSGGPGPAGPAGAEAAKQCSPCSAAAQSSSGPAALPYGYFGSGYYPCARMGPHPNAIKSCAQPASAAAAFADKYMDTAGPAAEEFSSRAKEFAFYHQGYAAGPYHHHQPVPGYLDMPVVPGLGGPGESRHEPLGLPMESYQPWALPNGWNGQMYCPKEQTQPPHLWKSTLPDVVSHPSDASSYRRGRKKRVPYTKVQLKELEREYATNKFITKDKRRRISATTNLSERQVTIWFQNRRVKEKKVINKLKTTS

For `C/C(=N\O)C(=O)NCCCCCNC(=O)OCc1ccccc1`, the values for the composite z-score (in experiment [1]; in the experiment with XIP peptide (Xip251-270)) were 0.759 (inactive) and 0.58, respectively. Also, the z-score is 0.574 in [2], -0.408 (inactive) in experiment [3], -0.103 (inactive) in experiment [4] and -0.394 (inactive) in experiment [5].
Consider `CC(C)[C@H]1NC(=O)[C@@]23C(=O)N[C@@H](Cc4ccccc4)C2[C@H](C)[C@@]2(C)O[C@H]2C3/C=C/C/C=C\CNC(=O)[C@H](C)NC1=O` (stereo partly specified), for which the composite z-score in [1] is -0.311 (inactive); in the experiment on XIP peptide (Xip251-270) it was -0.791. For the same compound, the z-score in experiment [2] was -0.162; in [3], -6.31 (inactive); in experiment [4], 0.126 (inactive); in [5], 0.42 (inactive).
Regarding `O=C1O[C@H](c2ccccc2)[C@H](c2ccccc2)N2[C@H]1[C@@H](C(=O)Nc1nc3ccccc3s1)[C@]1(C(=O)Nc3ccc(C#CC4=CCCCC4)cc31)[C@H]2c1ccccc1OCCO`, the composite z-score in experiment [1] was 0.0485 (inactive); in the experiment on XIP peptide (Xip251-270), 0.0555. For the same compound, the z-score was -2.09 in experiment [2], -9.05 (active) in [3], 0.205 (inactive) in [4] and 0.375 (inactive) in experiment [5].
On to `O=C(NCc1ccccc1)[C@@]1(Cc2ccccc2)COC(c2ccc(OCCCO)cc2)=N1`, for which the composite z-score in experiment [1] was 0.489 (inactive); in the experiment with XIP peptide (Xip251-270), 0.75. Further, the z-score in experiment [2] was -2.15; in [3] it was -4.9 (inactive); in experiment [4], -0.583 (inactive); in experiment [5] it was -0.649 (inactive).
Regarding `O=C1C2C=CC(C(O)C(c3ccccc3)c3ccccc3)N(Nc3ccc([N+](=O)[O-])cc3)C2C(=O)N1c1ccccc1` (stereo unspecified), the composite z-score is -0.0268 (inactive) in experiment [1] and 0.747 in the experiment on XIP peptide (Xip251-270). Also, the z-score was 0.535 in [2], -1.88 (inactive) in experiment [3], 0.349 (inactive) in experiment [4] and 0.0443 (inactive) in experiment [5].
With `COc1cc(CO)cc(I)c1O[C@H]1C=C(C(=O)NCCO)C[C@@H](N(CC2CCCCC2)C(=O)c2cc3ccccc3oc2=O)[C@@H]1O`, the composite z-score is 0.193 (inactive) in experiment [1] and 0.24 with XIP peptide (Xip251-270). For the same compound, the z-score in [2] was 1.04; in [3] it was -6.1 (inactive); in [4], 0.113 (inactive); in experiment [5] it was 0.194 (inactive). Also, the compound was classed as inactive in [6], in experiment [7] and in [8].
Take `C[C@]1(C(=O)NCc2ccccc2)c2ccccc2C(=O)N(Cc2cc(C(F)(F)F)cc(C(F)(F)F)c2)[C@H]1c1ccc(CO)cc1`: the composite z-score is 1.03 (inactive) in experiment [1] and -0.105 in the experiment on XIP peptide (Xip251-270). For the same compound, the z-score in [2] was -1.61; in [3], -1.78 (inactive); in experiment [4] it was -1.45 (inactive); in [5], -2.06 (inactive).
As for `C=CC[C@]1(C(N)=O)N=C(c2ccc(OCCCO)cc2)O[C@H]1c1ccccc1CN=[N+]=[N-]`, the composite z-score in experiment [1] was 0.914 (inactive); in the experiment on XIP peptide (Xip251-270), -0.313. The z-score in experiment [2] was -2.04; in experiment [3], -2.82 (inactive); in experiment [4], -0.273 (inactive); in experiment [5], 0.168 (inactive).
Take `C=CCC(OC(C)=O)[C@@H]1[C@@H](N(Cc2ccc(-c3cccc(C(F)(F)F)c3)o2)C(=O)Cc2ccc(F)cc2)c2cc(OCCCO)ccc2N1C(=O)c1ccc(-c2ccccc2)cc1` (stereo partly specified): the figures for the composite z-score (in experiment [1]; in the experiment on XIP peptide (Xip251-270)) were -0.403 (inactive) and -0.829, respectively. In addition, the z-score was -0.294 in [2], -1.2 (inactive) in experiment [3], 0.634 (inactive) in [4] and -0.385 (inactive) in experiment [5].
For `C=CCC(OC(C)=O)[C@@H]1[C@@H](N(Cc2cc3ccccc3o2)C(=O)c2ccc(C)cc2)c2cc(OCCCO)ccc2N1C(=O)c1ccc2ccccc2n1` (stereo partly specified), the composite z-score is 0.167 (inactive) in [1] and -0.442 with XIP peptide (Xip251-270). Also, the z-score in experiment [2] is -0.863; in experiment [3], -1.79 (inactive); in [4], 0.347 (inactive); in [5], 0.295 (inactive).
With `[N-]=[N+]=NCc1ccccc1C[C@@]1(C(=O)N2CCOCC2)N=C(c2ccc(OCCCO)cc2)O[C@@H]1c1ccccc1N=[N+]=[N-]`, the composite z-score was 1.4 (inactive) in [1] and 0.711 in the experiment on XIP peptide (Xip251-270). The z-score in [2] was -1.98; in experiment [3], -0.217 (inactive); in [4] it was -0.269 (inactive); in [5], 0.0427 (inactive).
With `O=C1OCC=C[C@H]2OC34C=CCN(Cc5ccccc5)C(=O)[C@H]3N(CCO)C(=O)[C@@H]4[C@@H]12` (stereo partly specified), the composite z-score in [1] was -0.132 (inactive); in the experiment with XIP peptide (Xip251-270) it was 0.666. In addition, the z-score was 0.438 in experiment [2], -4.18 (inactive) in [3], 0.373 (inactive) in [4] and 0.252 (inactive) in experiment [5].
Consider `CC(=O)NCCCC[C@@H]1NC(=O)[C@@H]2C[C@H](C(=O)NCCCCCNC(=O)CS)[C@H](c3ccc(O)cc3)N2C1=O`, for which the composite z-score in experiment [1] is 0.214 (inactive); in the experiment on XIP peptide (Xip251-270), 0.132. The z-score in experiment [2] was -0.59; in experiment [3], -3.98 (inactive); in experiment [4] it was 1.12 (inactive); in experiment [5], 0.99 (inactive).
